Inconclusive results are not listed. Calls of active or inactive are those of the source. Unless noted, calls follow the shape of the dose curve; as a rule, active = well fitted curve in the direction sought with a large enough effect in the repeat runs; inconclusive = weak or mixed curves; inactive = no such curve, though single readings can be large; an effect the other way counts as inactive or inconclusive.
Key:
[1] = qHTS assay to identify small molecule antagonists of the thyroid receptor (TR) signaling pathway - cell viability counter screen (AID 743064); also: nearly all actives have a fitted effect of over 50% in size
Summary of the method: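 Plate GH3.TRE-Luc cells; incubate 4 h at 37 °C; add compound, then T3 to 1 nM final; incubate 23.5 h; add CellTiter-Fluor; incubate 30 min at 37 °C, 5% CO2; read fluorescence.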

[2] = qHTS assay to identify small molecule antagonists of the thyroid receptor (TR) signaling pathway (AID 743065); also: series mostly up to about 70 µM; nearly all actives have a fitted effect of over 55% in size
Summary of the method: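 GH3.TRE-Luc rat pituitary cells (two TREs driving luciferase) were dosed with compound, then stimulated with 1 nM T3 (final) for 23.5 h at 37 C. ONE-Glo luminescence was the read-out, with CellTiter-Fluor fluorescence as the cytotoxicity counter-screen.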

[3] = system: thyroid hormone receptor (rat, GH3 cells); experiment: qHTS assay to identify small molecule agonists of the thyroid receptor (TR) signaling pathway (AID 743066; calls by dose curve)
[4] = biological target: Estrogen receptor (Homo sapiens) (UniProt P03372); experiment: qHTS assay to identify small molecule antagonists of the estrogen receptor alpha (ER-alpha) signaling pathway (AID 743069; active = well fitted curve in the direction sought with a large enough effect in the signal ratio in the repeat runs, not every such curve was filed as active; the % refers to the signal ratio)
Estrogen receptor (Homo sapiens), sequence (P03372 whole entry, looked up): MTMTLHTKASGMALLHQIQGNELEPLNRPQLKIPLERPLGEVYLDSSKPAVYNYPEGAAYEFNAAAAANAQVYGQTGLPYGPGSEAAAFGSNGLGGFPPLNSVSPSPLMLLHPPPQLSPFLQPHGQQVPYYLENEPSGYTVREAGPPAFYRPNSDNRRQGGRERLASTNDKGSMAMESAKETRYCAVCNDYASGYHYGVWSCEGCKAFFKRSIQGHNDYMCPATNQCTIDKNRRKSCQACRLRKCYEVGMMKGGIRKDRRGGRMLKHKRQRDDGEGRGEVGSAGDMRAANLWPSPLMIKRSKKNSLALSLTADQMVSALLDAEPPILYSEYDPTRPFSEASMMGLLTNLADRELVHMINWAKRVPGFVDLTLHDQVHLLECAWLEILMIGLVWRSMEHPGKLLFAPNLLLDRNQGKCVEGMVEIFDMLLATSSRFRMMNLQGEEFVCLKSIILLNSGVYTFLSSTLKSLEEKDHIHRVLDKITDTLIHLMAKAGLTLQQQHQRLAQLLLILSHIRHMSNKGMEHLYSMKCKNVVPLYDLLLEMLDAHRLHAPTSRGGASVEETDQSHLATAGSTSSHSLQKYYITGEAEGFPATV
Summary of the method: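 Beta-lactamase FRET fluorescence is read after 2 hr at room temperature with LiveBLAzer B/G substrate. Before that, ER-alpha-bla HEK293 cells sit 4 hr after plating, then receive compound plus 17beta-estradiol and incubate 18 hr at 37C.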

[5] = qHTS assay to identify small molecule antagonists of the estrogen receptor alpha (ER-alpha) signaling pathway - cell viability counter screen (AID 743074; calls by dose curve;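 also: HEK293 cells carrying ER-alpha-UAS-bla reporter stimulated with 17beta-estradiol; nearly all actives have a fitted effect of over 45% in size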)
[6] = biological target: Estrogen receptor (Homo sapiens) (UniProt P03372); experiment: qHTS assay to identify small molecule agonists of the estrogen receptor alpha (ER-alpha) signaling pathway (AID 743075; calls by dose curve;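 also: HEK293 GripTite cells with ER-alpha and UAS-driven beta-lactamase reporter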)
[7] = biological target: Estrogen receptor (Homo sapiens) (UniProt P03372); experiment: qHTS assay to identify small molecule agonists of the estrogen receptor alpha (ER-alpha) signaling pathway using the BG1 cell line (AID 743079); also: nearly all actives have a fitted effect of over 20% in size
[8] = qHTS assay to identify small molecule antagonists of the estrogen receptor alpha (ER-alpha) signaling pathway using the BG1 cell line (AID 743080; calls by dose curve;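 also: BG1 cells stimulated with 17beta-estradiol alongside compound; series mostly up to about 70 µM; nearly all actives have a fitted effect of over 25% in size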)
Summary of the method: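 BG1-Luc-4E2 cells (endogenous full-length ER-alpha, stable 4×ERE-luciferase) were starved 5 days in phenol-red-free medium with 10% charcoal-stripped FBS, plated 24 h, then given compound plus 17beta-estradiol for 21.5 h at 37 C; ONE-Glo luminescence read after 30 min.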

[9] = qHTS assay to identify small molecule antagonists of the estrogen receptor alpha (ER-alpha) signaling pathway using the BG1 cell line - cell viability counter screen (AID 743081);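 also: compound given together with 17beta-estradiol as the ER stimulus; series mostly up to about 70 µM; nearly all actives have a fitted effect of over 45% in size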
[10] = biological target: Aromatase (Homo sapiens) (UniProt P11511); experiment: qHTS assay to identify aromatase inhibitors (AID 743083); also: series mostly up to about 70 µM; nearly all actives have a fitted effect of over 55% in size
Aromatase (Homo sapiens), sequence (P11511 whole entry, looked up): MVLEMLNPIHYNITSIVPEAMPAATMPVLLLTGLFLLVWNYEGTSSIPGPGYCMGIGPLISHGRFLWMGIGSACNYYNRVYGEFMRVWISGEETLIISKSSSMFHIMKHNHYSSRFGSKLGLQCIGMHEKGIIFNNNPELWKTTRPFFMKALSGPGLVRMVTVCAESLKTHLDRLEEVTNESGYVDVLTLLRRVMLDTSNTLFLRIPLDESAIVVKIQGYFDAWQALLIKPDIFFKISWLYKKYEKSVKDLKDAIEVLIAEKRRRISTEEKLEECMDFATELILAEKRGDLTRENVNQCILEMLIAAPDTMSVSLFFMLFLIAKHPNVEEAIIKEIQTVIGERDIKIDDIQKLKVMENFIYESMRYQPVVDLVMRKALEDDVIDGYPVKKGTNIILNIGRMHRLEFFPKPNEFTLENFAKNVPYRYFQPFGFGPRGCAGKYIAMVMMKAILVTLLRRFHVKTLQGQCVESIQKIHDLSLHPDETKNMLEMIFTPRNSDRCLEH

[11] = qHTS assay to identify aromatase inhibitors - cell viability counter screen (AID 743084);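 also: cells stimulated with testosterone during compound exposure; nearly all actives have a fitted effect of over 55% in size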
[12] = biological target: Aryl hydrocarbon receptor (Homo sapiens) (UniProt P35869); experiment: qHTS assay to identify small molecule that activate the aryl hydrocarbon receptor (AhR) signaling pathway (AID 743085);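 also: HG2L7.5c1 human HepG2 liver cells with stably integrated DRE-driven firefly reporter; series mostly up to about 70 µM; nearly all actives have a fitted effect of over 15% in size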
Aryl hydrocarbon receptor (Homo sapiens), sequence (P35869 whole entry, looked up): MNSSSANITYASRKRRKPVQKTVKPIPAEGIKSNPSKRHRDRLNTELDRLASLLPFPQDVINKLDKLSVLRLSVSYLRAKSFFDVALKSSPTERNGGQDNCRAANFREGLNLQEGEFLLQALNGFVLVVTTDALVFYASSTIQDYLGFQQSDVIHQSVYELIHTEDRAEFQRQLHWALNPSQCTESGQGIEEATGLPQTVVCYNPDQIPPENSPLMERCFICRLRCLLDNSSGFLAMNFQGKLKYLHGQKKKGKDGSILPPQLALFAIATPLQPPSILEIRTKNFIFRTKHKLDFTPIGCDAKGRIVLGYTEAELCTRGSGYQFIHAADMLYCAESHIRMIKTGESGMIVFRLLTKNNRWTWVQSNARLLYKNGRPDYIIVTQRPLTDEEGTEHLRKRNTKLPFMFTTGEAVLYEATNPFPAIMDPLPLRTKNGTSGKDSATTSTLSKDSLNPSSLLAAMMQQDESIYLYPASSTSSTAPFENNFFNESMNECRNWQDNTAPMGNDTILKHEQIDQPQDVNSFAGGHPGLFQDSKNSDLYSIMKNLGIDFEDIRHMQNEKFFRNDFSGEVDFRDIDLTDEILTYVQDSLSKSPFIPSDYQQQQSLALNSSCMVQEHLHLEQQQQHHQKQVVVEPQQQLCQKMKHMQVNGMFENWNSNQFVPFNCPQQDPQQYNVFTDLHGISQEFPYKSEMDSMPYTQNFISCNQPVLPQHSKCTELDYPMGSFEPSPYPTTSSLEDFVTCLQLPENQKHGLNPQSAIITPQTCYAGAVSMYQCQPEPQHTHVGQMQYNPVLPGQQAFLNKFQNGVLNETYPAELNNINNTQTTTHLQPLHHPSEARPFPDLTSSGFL
Summary of the method: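 Steps: seed HepG2-AhR-luc cells; allow 5 h at 37C; pin-transfer test compound or vehicle; incubate 24 h at 37C; add viability dye (30 min, 37C) and read fluorescence; add luciferase substrate (30 min, RT) and read luminescence.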

[13] = qHTS assay to identify small molecule that activate the aryl hydrocarbon receptor (AhR) signaling pathway - cell viability counter screen (AID 743086);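 also: HepG2 liver cells carrying the AhR DRE luciferase reporter; series mostly up to about 70 µM; nearly all actives have a fitted effect of over 45% in size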
Summary of the method: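 HepG2-AhR-luc (HG2L7.5c1) cells, 4000/well, treated 24 h at 37 C with compound; viability measured as CellTiter-Fluor fluorescence after 30 min in the same wells as the luciferase read.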

[14] = biological target: Peroxisome proliferator-activated receptor gamma (Homo sapiens) (UniProt P37231); experiment: qHTS assay to identify small molecule agonists of the peroxisome proliferator-activated receptor gamma (PPARg) signaling pathway (AID 743094; active = well fitted activation curve with a large enough effect in the signal ratio in the repeat runs, not every such curve was filed as active; the % refers to the signal ratio)
Peroxisome proliferator-activated receptor gamma (Homo sapiens), sequence (P37231 whole entry, looked up): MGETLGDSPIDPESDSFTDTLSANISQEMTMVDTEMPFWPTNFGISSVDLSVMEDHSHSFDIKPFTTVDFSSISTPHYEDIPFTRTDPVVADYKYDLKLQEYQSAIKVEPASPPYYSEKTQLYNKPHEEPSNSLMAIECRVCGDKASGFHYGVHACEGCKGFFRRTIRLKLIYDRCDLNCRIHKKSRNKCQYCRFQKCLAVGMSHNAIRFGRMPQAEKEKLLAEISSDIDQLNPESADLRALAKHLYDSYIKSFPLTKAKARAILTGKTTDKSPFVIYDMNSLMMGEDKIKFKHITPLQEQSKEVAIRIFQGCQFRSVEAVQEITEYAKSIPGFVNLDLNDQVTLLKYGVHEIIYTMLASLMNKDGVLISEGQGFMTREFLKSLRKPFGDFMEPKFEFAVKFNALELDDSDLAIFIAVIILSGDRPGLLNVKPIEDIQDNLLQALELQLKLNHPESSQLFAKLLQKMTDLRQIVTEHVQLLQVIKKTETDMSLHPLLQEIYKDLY
Summary of the method: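 Fluorescence-based beta-lactamase readout in HEK293H PPARg UAS-bla cells after 17 h compound exposure (37C) and 1 h B/G FRET substrate incubation at room temperature.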

[15] = biological target: Peroxisome proliferator-activated receptor gamma (Homo sapiens) (UniProt P37231); experiment: qHTS assay to identify small molecule antagonists of the peroxisome proliferator-activated receptor gamma (PPARg) signaling pathway (AID 743191; calls by dose curve; also: series mostly up to about 63 µM; nearly all actives have a fitted effect of over 30% in size)
Summary of the method: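 GeneBLAzer PPARg UAS-bla HEK293H cells, 5 h post-plating, exposed to compounds 17 h at 37C. LiveBLAzer B/G FRET substrate added for 1 h at room temperature; beta-lactamase reporter read by fluorescence intensity.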

[16] = qHTS assay to identify small molecule antagonists of the peroxisome proliferator-activated receptor gamma (PPARg) signaling pathway - cell viability counter screen (AID 743194); also: nearly all actives have a fitted effect of over 55% in size
Summary of the method: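 Cytotoxicity counter screen in PPARg-bla HEK293H cells, same wells as reporter assay. Compounds plus 50 nM rosiglitazone (final) for 17 h at 37 C, then viability read by CellTiter-Glo luminescence.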

[17] = qHTS assay for small molecule agonists of the antioxidant response element (ARE) signaling pathway (AID 743202; active = well fitted activation curve with a large enough effect in the signal ratio in the repeat runs, not every such curve was filed as active; the % refers to the signal ratio)
Summary of the method: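 HepG2 ARE-bla reporter line, 2,000 cells/well; 5 h preincubation 37 C/5% CO2; compound (DMSO) 16 h 37 C; B/G FRET substrate 2 h RT; fluorescence intensity.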

[18] = qHTS assay for small molecule agonists of the antioxidant response element (ARE) signaling pathway - cell viability counter screen (AID 743203; calls by dose curve; also: nearly all actives have a fitted effect of over 55% in size)
Summary of the method: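 Parallel cytotoxicity read-out for the ARE-bla screen: HepG2 reporter cells, 16 hrs with compounds, then CellTiter-Glo luminescence.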

[19] = qHTS assay for small molecule activators of the heat shock response signaling pathway - cell viability counter screen (AID 743209); also: nearly all actives have a fitted effect of over 50% in size
Summary of the method: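 To flag cytotoxic compounds, HSE-bla HeLa cells plated at 1500 cells/well were dosed for 5 h at 37 C, followed by the reporter FRET read and then CellTiter-Glo, with luminescence recorded 30 min after reagent addition.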

[20] = qHTS assay for small molecule activators of the heat shock response signaling pathway (AID 743210; active = well fitted activation curve with a large enough effect in the signal ratio in the repeat runs, with a control signal flat, not every such curve was filed as active; the % refers to the signal ratio;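 also: HeLa cells with beta-lactamase reporter driven by heat shock elements; series mostly up to about 63 µM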)
Summary of the method: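 Beta-lactamase reporter read-out: FRET substrate fluorescence after 2.5 h at RT, following 5 h compound treatment at 37 C of HeLa cells carrying HSE-driven bla reporter; quantitative HTS format.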

Measured: Potency

COCCOCCOCCOCCOC
not listed: [19] | [20]
inactive: all other assays above

Cn1c(=O)c2c(ncn2CC(O)CO)n(C)c1=O (configuration not stated)
not listed: [15]
inactive: all other assays above

O=C(Cl)c1ccc([N+](=O)[O-])cc1
not listed: [12]
inactive: all other assays above

OCC1CC2CC1C1CCC(CO)C21 (configuration not stated)
inactive: all assays above

CC(C)(C)C1CCCCC1O (configuration not stated)
not listed: [12] | [19]
inactive: all other assays above

O=C(O)C1CCC(C(=O)O)CC1 (configuration not stated)
inactive: all assays above

CCCCCCCCCO
not listed: [15] | [17]
inactive: all other assays above

CC[C@H](C)[C@H](N)C(=O)O
not listed: [18] | [19]
inactive: all other assays above

C=C(C)C(=O)OCCN(C)C
not listed: [17]
inactive: all other assays above

N#CCc1cccc(C(F)(F)F)c1
not listed: [15] | [19]
inactive: all other assays above

C[C@H](CCC(=O)O)[C@H]1CC[C@H]2[C@@H]3[C@H](O)C[C@@H]4C[C@H](O)CC[C@]4(C)[C@H]3CC[C@]12C
not listed: [15] | [16] | [17]
inactive: all other assays above

Cc1ncsc1CCO
not listed: [12] | [14] | [15] | [16]
inactive: all other assays above

CC[C@H](C)[C@@H](C(=O)O)n1sc2ccccc2c1=O
not listed: [15] | [17]
inactive: all other assays above

FC(F)(F)C(F)(F)C(F)(F)C(F)(F)C(F)(F)C(F)(F)CCI
not listed: [15]
inactive: all other assays above

Reference: PubChem BioAssay (Tox21)
